In PubChem BioAssay one finds composite z-score and z-score data, which are given here for five compounds.

Experiment [1] concerns PRMT1 (protein arginine N-methyltransferase 1). Kind of experiment: PRMT1 binders on small-molecule microarrays, primary screen, biochemical, small-molecule microarray, 635 nm fluorescence (AID 1088).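 Further: binding of Prmt1 protein to compounds spotted on small-molecule microarray slides.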 To be noted: small-molecule microarray binding, higher = more signal.
Experiment [2] in a line: yeast growth modulation, basal conditions, primary screen, YJM789 clinical isolate, OD600, 24 h (AID 1089).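 Further: growth of clinical yeast isolate S. cerevisiae YJM 789 seeded 1000 cells per well; test concentration not given here.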 Conditions: S. cerevisiae YJM789 growth, higher = more signal, called active from +8 up or from −8 down.
Experiment [3] is described as follows: fission yeast growth modulation, primary screen, strain 972, OD600, 24 h, no modulator (AID 1090).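 Further: basal condition with compound alone and no growth modifier present; test concentration not given here.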 Conditions: S. pombe 972 growth, higher = more signal, called active from +8 up or from −8 down.
Experiment [4] is described as follows: S. cerevisiae growth modulation with rapamycin, primary screen, strain BY4716, OD600, 96 h (AID 1091). Further: test concentration not given here. Conditions: higher = more signal, called active from +8 up or from −8 down.
In experiment [5] the target is Torsin-1A-interacting protein 2 (Homo sapiens) (UniProt Q8NFQ8). Kind of experiment: LULL1 binders on small-molecule microarray, primary screen, cell lysate, human LULL1 lysate, 635/667 nm fluorescence (AID 1092).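 Further: probe is lysate of COS7 cells overexpressing human LULL1; score merges per-feature 667 nm fluorescence with signal-to-noise.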 Conditions: hLULL1 lysate binding, 635 nm fluorescence, higher = more signal.
Chain of Torsin-1A-interacting protein 2 (Homo sapiens) (Q8NFQ8 whole entry, looked up): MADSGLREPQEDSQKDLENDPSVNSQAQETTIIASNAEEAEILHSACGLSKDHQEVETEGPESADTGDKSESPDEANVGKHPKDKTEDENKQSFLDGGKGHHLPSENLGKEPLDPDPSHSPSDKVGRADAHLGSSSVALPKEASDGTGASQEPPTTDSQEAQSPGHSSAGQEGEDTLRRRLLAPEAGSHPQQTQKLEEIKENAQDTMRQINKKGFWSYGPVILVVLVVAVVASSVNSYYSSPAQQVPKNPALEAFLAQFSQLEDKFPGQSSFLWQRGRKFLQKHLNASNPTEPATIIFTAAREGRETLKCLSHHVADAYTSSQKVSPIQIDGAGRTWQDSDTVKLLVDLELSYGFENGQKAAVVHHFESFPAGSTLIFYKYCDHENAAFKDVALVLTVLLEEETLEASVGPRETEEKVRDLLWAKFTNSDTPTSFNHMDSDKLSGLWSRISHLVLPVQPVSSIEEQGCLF
The nature of experiment [6]: E. coli growth modulation, two-sided OD650, primary screen, E. coli filamentation project, strain DRC41, 24 h (AID 1093).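 Further: MC1000 strain lacking acrAB efflux and sulA so SOS filamentation is blocked; test concentration not given here.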 To be noted: OD650, 24 h, higher = more signal, called active from +8 up or from −8 down.
The nature of experiment [7]: small-molecule microarray binders of probe aLefty2, primary screen, biochemical, biotinylated probe, 635/667 nm fluorescence (AID 1094).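 Further: score merges spot fluorescence near 667 nm with spot signal-to-noise ratio.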 To be noted: higher = more signal.
Experiment [8] relates to Noggin (protein binding on small-molecule microarray). Nature of the experiment: Noggin binders on small-molecule microarray, primary screen, biochemical, 635/667 nm fluorescence (AID 1095).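 Further: score merges 667 nm feature fluorescence with signal to noise over triplicate slides.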 To be noted: 635 nm fluorescence, higher = more signal.
Experiment [9] deals with Neurogenic locus notch homolog protein 3 (Homo sapiens) (UniProt Q9UM47). Nature of the experiment: NOTCH3 binders on small-molecule microarray, primary screen, biochemical, 635/667 nm fluorescence (AID 1096). To be noted: NOTCH3 binding, 635 nm fluorescence, higher = more signal.
Chain of Neurogenic locus notch homolog protein 3 (Homo sapiens) (Q9UM47 whole entry, looked up): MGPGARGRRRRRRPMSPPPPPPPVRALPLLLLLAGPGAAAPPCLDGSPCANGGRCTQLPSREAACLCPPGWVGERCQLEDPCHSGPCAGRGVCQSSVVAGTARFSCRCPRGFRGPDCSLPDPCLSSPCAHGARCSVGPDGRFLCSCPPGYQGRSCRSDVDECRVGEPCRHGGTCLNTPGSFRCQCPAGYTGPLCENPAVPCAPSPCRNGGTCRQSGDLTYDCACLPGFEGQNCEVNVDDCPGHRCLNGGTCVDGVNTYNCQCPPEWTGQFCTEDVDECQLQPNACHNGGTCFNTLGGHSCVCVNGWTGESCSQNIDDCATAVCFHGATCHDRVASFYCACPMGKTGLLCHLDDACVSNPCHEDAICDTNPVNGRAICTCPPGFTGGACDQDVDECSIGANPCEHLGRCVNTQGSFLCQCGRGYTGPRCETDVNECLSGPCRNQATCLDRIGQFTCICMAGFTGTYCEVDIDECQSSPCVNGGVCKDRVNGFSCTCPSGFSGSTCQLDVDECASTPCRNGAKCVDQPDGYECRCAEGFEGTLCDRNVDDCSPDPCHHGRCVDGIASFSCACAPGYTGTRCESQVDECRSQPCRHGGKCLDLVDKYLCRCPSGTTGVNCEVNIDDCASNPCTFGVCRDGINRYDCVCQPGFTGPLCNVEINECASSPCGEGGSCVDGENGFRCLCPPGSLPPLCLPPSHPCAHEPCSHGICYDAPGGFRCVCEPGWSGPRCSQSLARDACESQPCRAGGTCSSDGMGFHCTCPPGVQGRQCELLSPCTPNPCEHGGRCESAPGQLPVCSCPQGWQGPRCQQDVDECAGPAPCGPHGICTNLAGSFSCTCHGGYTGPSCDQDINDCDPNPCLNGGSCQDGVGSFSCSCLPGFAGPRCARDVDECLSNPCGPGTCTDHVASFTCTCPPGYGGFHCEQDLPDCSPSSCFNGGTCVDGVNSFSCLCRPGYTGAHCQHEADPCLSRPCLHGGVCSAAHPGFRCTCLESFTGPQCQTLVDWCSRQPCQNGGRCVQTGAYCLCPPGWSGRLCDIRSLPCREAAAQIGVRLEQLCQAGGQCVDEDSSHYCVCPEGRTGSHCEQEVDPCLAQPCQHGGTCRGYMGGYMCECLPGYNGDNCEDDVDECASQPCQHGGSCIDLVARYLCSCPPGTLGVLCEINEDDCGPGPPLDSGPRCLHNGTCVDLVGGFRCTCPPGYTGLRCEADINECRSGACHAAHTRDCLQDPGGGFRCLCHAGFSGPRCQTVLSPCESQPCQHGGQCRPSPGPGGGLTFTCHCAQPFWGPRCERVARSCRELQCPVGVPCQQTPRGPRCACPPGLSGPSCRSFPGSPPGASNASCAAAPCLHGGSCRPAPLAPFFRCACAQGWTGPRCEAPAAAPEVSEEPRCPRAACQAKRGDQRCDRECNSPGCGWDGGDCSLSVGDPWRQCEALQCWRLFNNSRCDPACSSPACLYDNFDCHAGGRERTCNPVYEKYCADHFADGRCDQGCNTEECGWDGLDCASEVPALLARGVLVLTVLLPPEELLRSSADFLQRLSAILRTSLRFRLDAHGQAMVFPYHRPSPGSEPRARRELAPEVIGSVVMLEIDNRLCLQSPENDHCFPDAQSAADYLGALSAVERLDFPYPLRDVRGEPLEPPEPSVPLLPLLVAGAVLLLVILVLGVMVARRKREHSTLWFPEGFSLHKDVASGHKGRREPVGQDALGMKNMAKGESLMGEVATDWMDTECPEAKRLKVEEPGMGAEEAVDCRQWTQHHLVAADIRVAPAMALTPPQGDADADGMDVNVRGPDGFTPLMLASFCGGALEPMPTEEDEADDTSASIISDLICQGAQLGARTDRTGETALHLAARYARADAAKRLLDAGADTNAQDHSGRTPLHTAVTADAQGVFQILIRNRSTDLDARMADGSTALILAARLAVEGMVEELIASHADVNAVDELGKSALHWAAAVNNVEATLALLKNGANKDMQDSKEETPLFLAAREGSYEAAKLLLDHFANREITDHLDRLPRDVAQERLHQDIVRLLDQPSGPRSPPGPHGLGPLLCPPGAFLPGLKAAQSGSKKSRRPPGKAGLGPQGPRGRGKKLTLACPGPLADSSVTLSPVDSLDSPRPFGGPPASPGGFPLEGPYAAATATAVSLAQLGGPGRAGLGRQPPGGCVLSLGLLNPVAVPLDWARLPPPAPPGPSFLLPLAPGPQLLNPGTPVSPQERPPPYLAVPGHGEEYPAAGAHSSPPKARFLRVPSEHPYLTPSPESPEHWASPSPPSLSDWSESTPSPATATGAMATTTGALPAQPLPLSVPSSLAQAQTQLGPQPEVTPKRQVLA
Experiment [10] in a line: small-molecule microarray binders of probe aEGFR, primary screen, biochemical, biotinylated probe, 635/667 nm fluorescence (AID 1097).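 Further: probe is a biotinylated anti-EGFR antibody binding compounds printed on slides; score combines fluorescence near 667 nm and signal to noise of each spot.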 Conditions: higher = more signal.
Experiment [11] relates to Plasmodium falciparum Sir2 (PF13_0152, Sir2A). Nature of the experiment: pfSir2 binders on small-molecule microarrays, primary screen, biochemical, small-molecule microarray, 635 nm fluorescence (AID 1098).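 Further: score merges spot fluorescence intensity with its signal-to-noise ratio.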 To be noted: small-molecule microarray binding, fluorescence 635 nm; higher = more signal.
Experiment [12] can be described thus: small-molecule microarray binders of probe aDKK1, primary screen, biochemical, biotinylated probe, 635/667 nm fluorescence (AID 1099).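 Further: score merges 667nm spot fluorescence with signal to noise across triplicate slides; reference of the scale not given here.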 Conditions: higher = more signal.
Experiment [13] can be described thus: small-molecule microarray binders of probe aCHRDL2, primary screen, biochemical, biotinylated probe, 635/667 nm fluorescence (AID 1100). Conditions: higher = more signal.
Experiment [14] can be described thus: splicing luciferase reporter signal modulators, primary screen, spliceosome inhibition project, cell-based, HEK293, splice +/- reporter (AID 1101).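 Further: HEK293 cells carrying a splicing-competent luciferase reporter gene; test concentration not given here.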 Conditions: luminescence, 24 h, higher = more signal, called active from +8 up or from −8 down. (Reporter assays use an easily measured gene product as a stand-in for the process of interest.)
Experiment [15] addresses Fibroblast growth factor 10 (Homo sapiens) (UniProt O15520). Kind of experiment: FGF10 binders on small-molecule microarrays, primary screen, biochemical, small-molecule microarray, 635 nm fluorescence (AID 1102). To be noted: FGF10 binding, fluorescence 635 nm, higher = more signal.
Experiment [16] relates to glycogen synthase kinase-3 (GSK3A per assay name; protocol says GSK3B). Kind of experiment: GSK3 binders on small-molecule microarrays, primary screen, biochemical, small-molecule microarray, 635 nm fluorescence, GSK3A (AID 1103). Further: the record names both GSK3A and GSK3B. To be noted: small-molecule microarray binding, fluorescence 635 nm; higher = more signal.
Experiment [17] has as its target Epidermal growth factor receptor (Homo sapiens) (UniProt P00533). Nature of the experiment: EGFR binders on small-molecule microarrays, primary screen, biochemical, small-molecule microarray, 635 nm fluorescence (AID 1104).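 Further: score merges 667 nm emission intensity with spot signal to noise over triplicate slides.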 To be noted: EGFR binding, higher = more signal.
Experiment [18] addresses Follistatin-related protein 3 (Homo sapiens) (UniProt O95633). Kind of experiment: FSTL3 binders on small-molecule microarrays, primary screen, biochemical, small-molecule microarray, 635 nm fluorescence (AID 1105).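 Further: score merges emission near 667 nm and signal to noise per printed spot across three slides.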 Conditions: FSTL3 binding, higher = more signal.
Experiment [19] addresses Dickkopf-related protein 1 (Homo sapiens) (UniProt O94907). Nature of the experiment: DKK1 binders on small-molecule microarrays, primary screen, biochemical, small-molecule microarray, 635 nm fluorescence scan (AID 1106).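 Further: score merges emission near 667 nm with signal to noise over three replicate slides.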 To be noted: DKK1 binding, higher = more signal.
Experiment [20] relates to Inhibin beta A chain (activin A). Nature of the experiment: INHBA (activin A) binders on microarrays, primary screen, biochemical, small-molecule microarray, 635 nm fluorescence scan (AID 1107).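 Further: mouse activin A protein probed at 4.33 µg/mL on printed slides; score merges bound-protein fluorescence near 667 nm with spot signal-to-noise.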 Conditions: small-molecule microarray binding, higher = more signal.

Activity calls are given as the source filed them.

Chain of Epidermal growth factor receptor (Homo sapiens) (P00533 whole entry, looked up): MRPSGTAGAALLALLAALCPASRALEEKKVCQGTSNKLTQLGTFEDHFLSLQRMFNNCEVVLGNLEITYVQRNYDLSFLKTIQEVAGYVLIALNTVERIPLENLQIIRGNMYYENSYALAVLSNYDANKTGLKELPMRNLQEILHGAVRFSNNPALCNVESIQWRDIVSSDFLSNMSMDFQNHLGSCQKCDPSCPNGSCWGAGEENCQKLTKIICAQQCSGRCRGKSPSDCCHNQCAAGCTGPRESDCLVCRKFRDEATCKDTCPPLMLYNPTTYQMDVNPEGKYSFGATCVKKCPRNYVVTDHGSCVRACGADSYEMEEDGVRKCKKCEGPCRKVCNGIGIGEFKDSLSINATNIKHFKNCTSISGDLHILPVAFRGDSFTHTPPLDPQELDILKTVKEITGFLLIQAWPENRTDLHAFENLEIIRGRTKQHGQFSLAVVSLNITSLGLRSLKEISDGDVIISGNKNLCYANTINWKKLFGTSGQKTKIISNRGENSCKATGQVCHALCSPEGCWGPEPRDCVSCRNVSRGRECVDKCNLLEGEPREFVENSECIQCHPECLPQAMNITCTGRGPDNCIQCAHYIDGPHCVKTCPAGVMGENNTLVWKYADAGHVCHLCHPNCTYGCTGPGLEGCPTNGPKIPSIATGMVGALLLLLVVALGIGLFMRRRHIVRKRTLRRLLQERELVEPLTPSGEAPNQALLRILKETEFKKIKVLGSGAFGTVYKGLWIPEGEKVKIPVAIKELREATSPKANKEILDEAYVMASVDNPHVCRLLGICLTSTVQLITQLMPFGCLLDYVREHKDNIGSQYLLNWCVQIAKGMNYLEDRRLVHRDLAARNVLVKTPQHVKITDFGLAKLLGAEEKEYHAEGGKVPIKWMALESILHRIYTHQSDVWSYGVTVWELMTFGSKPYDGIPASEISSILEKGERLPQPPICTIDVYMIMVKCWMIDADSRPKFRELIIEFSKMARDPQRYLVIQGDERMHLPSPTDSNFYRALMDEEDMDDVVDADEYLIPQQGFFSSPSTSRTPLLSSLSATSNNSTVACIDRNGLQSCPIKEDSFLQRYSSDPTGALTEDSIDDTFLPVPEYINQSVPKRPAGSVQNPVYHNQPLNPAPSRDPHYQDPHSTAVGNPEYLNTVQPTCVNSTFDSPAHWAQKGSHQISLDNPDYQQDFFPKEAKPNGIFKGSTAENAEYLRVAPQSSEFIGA
Chain of Follistatin-related protein 3 (Homo sapiens) (O95633 whole entry, looked up): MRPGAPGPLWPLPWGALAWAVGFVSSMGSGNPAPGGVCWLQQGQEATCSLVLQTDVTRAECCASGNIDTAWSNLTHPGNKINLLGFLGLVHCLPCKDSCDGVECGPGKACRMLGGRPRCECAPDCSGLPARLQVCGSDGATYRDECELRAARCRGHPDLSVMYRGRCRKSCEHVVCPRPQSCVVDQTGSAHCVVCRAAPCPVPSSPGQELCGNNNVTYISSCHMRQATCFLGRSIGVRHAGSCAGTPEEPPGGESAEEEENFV
Chain of Fibroblast growth factor 10 (Homo sapiens) (O15520 whole entry, looked up): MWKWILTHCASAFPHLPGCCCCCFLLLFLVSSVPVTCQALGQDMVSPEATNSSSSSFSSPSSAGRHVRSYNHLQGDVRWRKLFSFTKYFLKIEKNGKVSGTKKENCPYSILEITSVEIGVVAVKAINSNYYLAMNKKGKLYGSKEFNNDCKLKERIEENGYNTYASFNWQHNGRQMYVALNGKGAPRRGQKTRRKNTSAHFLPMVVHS
Chain of Dickkopf-related protein 1 (Homo sapiens) (O94907 whole entry, looked up): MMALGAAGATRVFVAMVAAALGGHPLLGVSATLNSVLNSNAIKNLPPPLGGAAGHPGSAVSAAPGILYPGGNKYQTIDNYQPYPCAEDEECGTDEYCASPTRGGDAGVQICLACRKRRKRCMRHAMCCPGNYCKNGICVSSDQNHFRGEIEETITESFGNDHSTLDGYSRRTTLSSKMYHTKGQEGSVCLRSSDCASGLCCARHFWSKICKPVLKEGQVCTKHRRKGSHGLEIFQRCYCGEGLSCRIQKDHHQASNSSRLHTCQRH

Turning to `COC(=O)CC=C[C@@H](C)[C@@H](C=NO[C@H](C)c1cn([C@@H]2COC[C@H]2O)nn1)NS(=O)(=O)c1ccc(C)cc1`, the composite z-score in experiment [1] is 0.274; in experiment [5], -0.0305; in [7], 0.0428; in experiment [8], 0.492; in experiment [9] it was 0.223; in [10], 0.0049. Moreover, the composite z-score was 0.163 in experiment [11]; -0.268 in experiment [12]; -0.57 in [13]; 0.43 in [15]; 0.427 in experiment [16]; 0.59 in [17]. The composite z-score in experiment [18] was 0.746; in [19] it was 1.07; in experiment [20], 0.216. In addition, the z-score in experiment [2] is 0.412 (inactive); in experiment [3] it was 0.144 (inactive); in [4], -0.173 (inactive); in experiment [6] it was 0.554 (inactive); in experiment [14] it was -0.0248 (inactive).

As for `COC(=O)CC=C[C@@H](C)[C@@H](C=NOC[C@H]1O[C@H](c2ccccc2)C=C[C@@H]1Oc1ccc(OC)cc1)NS(=O)(=O)c1ccc(C)cc1`, the composite z-score in experiment [1] was -1.27; in experiment [5] it was -0.744; in [7] it was -0.0785; in [8], -0.882; in experiment [9] it was -0.939; in [10], -0.195. Further, the composite z-score in experiment [11] is -0.611; in experiment [12], 0.0033; in experiment [13], 0.674; in [15], -0.858; in [16], -1.78; in experiment [17], -0.873. Also, the values for the composite z-score in [18], in [19] and in experiment [20] were -1.2, -0.462 and 0.797, respectively. The z-score in [2] was 0.0204 (inactive); in [3], 0.321 (inactive); in experiment [4], -0.382 (inactive); in [6], -0.513 (inactive); in experiment [14] it was 0.00198 (inactive).

In the case of `O=C1[C@H]2[C@H]3[C@H](O)[C@H](O)CC(=NOC[C@@H](O)COCc4ccco4)[C@H]3CC[C@H]2C(=O)N1Cc1ccccc1`, the composite z-score was 0.411 in experiment [1]; -1.71 in [5]; -0.148 in [7]; 0.594 in experiment [8]; -0.309 in experiment [9]; -0.0973 in experiment [10]. Besides, the composite z-score is 0.467 in experiment [11]; -0.49 in [12]; -0.964 in experiment [13]; 0.378 in experiment [15]; 0.0077 in [16]; 0.522 in experiment [17]. The composite z-score in experiment [18] was determined as 0.404; in experiment [19], 0.901; in [20], 0.764. The z-score in experiment [2] was -1.14 (inactive); in [3] it was -1.05 (inactive); in experiment [4], -1.11 (inactive); in experiment [6], -0.518 (inactive); in experiment [14], -0.907 (inactive).

In the case of `C#CCCCON=C1[C@H]2CCn3c(=O)n(C)c(=O)n3[C@H]2[C@H](O)[C@@H]2O[C@H]12`, the composite z-score is -0.677 in [1]; -0.0133 in [5]; -0.132 in experiment [7]; 1.18 in experiment [8]; 0.891 in experiment [9]; -0.148 in [10]. In addition, the composite z-score in experiment [11] is 0.325; in experiment [12] it was -0.316; in experiment [13], -0.548; in experiment [15], 0.478; in experiment [16] it was 0.832; in experiment [17], 0.719. Also, the composite z-score stood at 0.938 in experiment [18], 0.811 in experiment [19] and 0.213 in [20]. Moreover, the z-score was 0.516 (inactive) in experiment [2]; -0.377 (inactive) in experiment [3]; 0.658 (inactive) in [4]; -0.305 (inactive) in experiment [6]; 0.0589 (inactive) in [14].

On to `CON=C[C@@H](C)[C@H](OCc1ccccc1)C(C)C`, for which the composite z-score was -1.25 in experiment [1]; -0.618 in experiment [5]; -0.149 in experiment [7]; 0.314 in [8]; -0.154 in experiment [9]; -0.158 in experiment [10]. Also, the composite z-score is -0.187 in experiment [11]; -0.152 in experiment [12]; -0.225 in experiment [13]; 0.0578 in experiment [15]; -0.594 in [16]; 0.327 in experiment [17]. Besides, the composite z-score in [18] was 0.122; in experiment [19], 0.312; in experiment [20], 0.216. For the same compound, the z-score is 0.0195 (inactive) in experiment [2]; -0.596 (inactive) in experiment [3]; 0.772 (inactive) in experiment [4]; -0.718 (inactive) in experiment [6]; -0.829 (inactive) in [14].
